Compounds without any hit were thinned out: in the full panel of roughly 83,000, 20% have a hit.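 Negative percent growth values reflect cell death: -40 means 40% of the cells present at the start died, and -100 means all died.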 Values without a mark were called inactive. Activity calls are given as the source filed them. How the source made its calls: active means growth percent below 10; inactive means the rest.

Drawing on PubChem BioAssay (NCI), this text covers growth for eight molecules.

Test systems include SR leukemia; RPMI-8226 leukemia; OVCAR-8 ovarian; OVCAR-5 ovarian; OVCAR-4 ovarian; SK-OV-3 ovarian; IGROV1 ovarian; OVCAR-3 ovarian; HS 578T breast; NCI/ADR-RES ovarian; T-47D breast; BT-549 breast; MDA-MB-435 melanoma; SW-620 colon; MCF7 breast; HCT-116 colon; HCC-2998 colon; KM12 colon.
Test in all cases: NCI-60 one-dose screen, 48 h (100 = growth as untreated, 0 = no growth, -100 = all killed)
Common to all, as to settings: 10 µM unless noted

Turning to `c1ccc2cc(Cn3cc(CSc4nc5ccccc5s4)nn3)ccc2c1`, the growth with SR leukemia was 103%; in the experiment on RPMI-8226 leukemia, 95.7%; in the experiment with OVCAR-8 ovarian, 90.7%; in the experiment with OVCAR-5 ovarian, 99.7%; in the experiment on OVCAR-4 ovarian, 98.1%; in the experiment on SK-OV-3 ovarian, 93.3%. Also, the growth was 93.9% with IGROV1 ovarian; 103% in the experiment with OVCAR-3 ovarian; 87.1% in the experiment on HS 578T breast; 96.9% in the experiment with NCI/ADR-RES ovarian; 80.8% in the experiment on T-47D breast; 96.3% in the experiment with BT-549 breast. The growth in the experiment with MDA-MB-435 melanoma was 105%; in the experiment with SW-620 colon, 94.5%; in the experiment on MCF7 breast it was 91.7%; with HCT-116 colon, 96.3%; in the experiment on HCC-2998 colon, 102%; in the experiment on KM12 colon, 100%.
On to `O=C1C=C(SCCO)C(=O)c2ccccc21`, for which the growth in the experiment with SR leukemia is -16.1% (active); in the experiment with RPMI-8226 leukemia, 12.9%; in the experiment with OVCAR-8 ovarian, 28.9%; with OVCAR-5 ovarian, 87.7%; with OVCAR-4 ovarian, 39.1%; with SK-OV-3 ovarian it was 105%. In addition, the growth in the experiment on IGROV1 ovarian was 68.6%; in the experiment on OVCAR-3 ovarian it was -3.21% (active); in the experiment with HS 578T breast, 2.8% (active); with NCI/ADR-RES ovarian it was 4.12% (active); with T-47D breast it was -1.68% (active); in the experiment on BT-549 breast, -26.5% (active). In addition, the growth with MDA-MB-435 melanoma was -88.3% (active); with SW-620 colon, -52.6% (active); in the experiment on MCF7 breast it was -55.1% (active); with HCT-116 colon, -48.5% (active); in the experiment with HCC-2998 colon it was 78.3%; in the experiment with KM12 colon, 83.4%.
As for `CSc1nc2ccc(C)cc2cc1/C=C1/C=C(c2ccccc2)NC1=O`, the growth was 10.1% with SR leukemia; 57.3% with RPMI-8226 leukemia; 55.5% in the experiment on OVCAR-8 ovarian; 63.9% in the experiment with OVCAR-5 ovarian; -51.9% (active) in the experiment on OVCAR-4 ovarian; 76.2% in the experiment with SK-OV-3 ovarian. In addition, the growth in the experiment on IGROV1 ovarian is 25.6%; in the experiment with OVCAR-3 ovarian, 6.24% (active); in the experiment with HS 578T breast, 28.9%; in the experiment with NCI/ADR-RES ovarian, 51.6%; in the experiment on T-47D breast, -0.11% (active); with BT-549 breast, 76%. Also, the growth is 30.9% in the experiment on MDA-MB-435 melanoma; 34.9% in the experiment on SW-620 colon; 48.1% in the experiment with MCF7 breast; 9.26% (active) in the experiment on HCT-116 colon; 83.4% in the experiment on HCC-2998 colon; 70.4% in the experiment with KM12 colon.
As for `CCN(CC)CCOc1ccc2c(-c3ccccc3)c(-c3ccc(OC)cc3)c(=O)oc2c1`, the growth was 21.9% in the experiment on SR leukemia; 48.8% in the experiment on RPMI-8226 leukemia; 72.6% in the experiment with OVCAR-8 ovarian; 91.6% with OVCAR-5 ovarian; 73.7% in the experiment on OVCAR-4 ovarian; 84% with SK-OV-3 ovarian. The growth with IGROV1 ovarian was 110%; in the experiment on OVCAR-3 ovarian it was 94.3%; in the experiment with HS 578T breast, 63.4%; in the experiment with NCI/ADR-RES ovarian, 66.7%; in the experiment with T-47D breast, 51.4%; in the experiment with BT-549 breast, 90.6%. The growth in the experiment on MDA-MB-435 melanoma is 41.3%; in the experiment with SW-620 colon, 39.4%; with MCF7 breast, 61.3%; in the experiment on HCT-116 colon, 30%; in the experiment with HCC-2998 colon, 90.9%; in the experiment with KM12 colon, 60.4%.
On to `Clc1ccc(Nc2ncc(Cc3cccc(Cl)c3Cl)s2)cc1`, for which the growth in the experiment with SR leukemia was 102%; in the experiment with RPMI-8226 leukemia it was 89.4%; with OVCAR-8 ovarian it was 98%; with OVCAR-5 ovarian it was 85.8%; with OVCAR-4 ovarian it was 94.8%; in the experiment on SK-OV-3 ovarian it was 102%. Also, the growth in the experiment with IGROV1 ovarian was 93.3%; in the experiment with OVCAR-3 ovarian, 100%; in the experiment on HS 578T breast, 102%; with NCI/ADR-RES ovarian it was 93.3%; with T-47D breast it was 77.9%; with BT-549 breast, 129%. The growth in the experiment on MDA-MB-435 melanoma was 105%; with SW-620 colon it was 101%; in the experiment with MCF7 breast, 90.9%; in the experiment with HCT-116 colon, 92.8%; in the experiment on HCC-2998 colon, 101%; in the experiment on KM12 colon, 101%.
Turning to `O=C(/C=C/c1ccccc1)c1cccc2ccccc12`, the growth with SR leukemia is 8.29% (active); with RPMI-8226 leukemia, 6.78% (active); in the experiment on OVCAR-8 ovarian, 19.9%; in the experiment with OVCAR-5 ovarian, 103%; with OVCAR-4 ovarian, 41.3%; with SK-OV-3 ovarian it was 62.2%. The growth with IGROV1 ovarian was 47.3%; in the experiment on OVCAR-3 ovarian it was 22.4%; with HS 578T breast, 32.1%; in the experiment on NCI/ADR-RES ovarian, 24.9%; with T-47D breast, 32.9%; with BT-549 breast, 62.5%. In addition, the growth in the experiment on MDA-MB-435 melanoma is 16.8%; in the experiment on SW-620 colon, 9.3% (active); in the experiment with MCF7 breast, 11.6%; with HCT-116 colon, 32%; with HCC-2998 colon, 48.3%; in the experiment with KM12 colon, 37.4%.
In the case of `COc1cc(-c2ccc(-c3ccc(C(=N)N)cc3)s2)cc(OC)c1OC`, the growth was 5.38% (active) in the experiment on SR leukemia; -22.6% (active) in the experiment on RPMI-8226 leukemia; 70.7% in the experiment with OVCAR-8 ovarian; 83% in the experiment on OVCAR-5 ovarian; 54% with OVCAR-4 ovarian; 77.9% with SK-OV-3 ovarian. Moreover, the growth with IGROV1 ovarian is 62.6%; with OVCAR-3 ovarian, 46%; with HS 578T breast, 34.7%; in the experiment with NCI/ADR-RES ovarian it was 95.4%; with T-47D breast, 55.2%; with BT-549 breast, 86.3%. Further, the growth with MDA-MB-435 melanoma is 40.4%; in the experiment with SW-620 colon, 20.9%; with MCF7 breast, 13.6%; with HCT-116 colon, 15%; in the experiment on HCC-2998 colon, -19.6% (active); with KM12 colon, 23.4%.
In the case of `Oc1nc(NCc2ccccc2)sc1/C=C1\C=Nc2ncccc21`, the growth in the experiment on SR leukemia is 2.17% (active); with RPMI-8226 leukemia it was 87.1%; with OVCAR-8 ovarian, 47.9%; in the experiment on OVCAR-5 ovarian, 82.2%; in the experiment on OVCAR-4 ovarian, 96.4%; in the experiment on SK-OV-3 ovarian, 53.9%. Also, the growth is 67.2% in the experiment with IGROV1 ovarian; 53.5% in the experiment with OVCAR-3 ovarian; 53.2% in the experiment with HS 578T breast; 73.7% in the experiment on NCI/ADR-RES ovarian; 63.6% in the experiment on T-47D breast; 42.7% in the experiment on BT-549 breast. Further, the growth in the experiment with MDA-MB-435 melanoma was 74.2%; in the experiment with SW-620 colon it was 44.5%; in the experiment with MCF7 breast it was 42%; in the experiment on HCT-116 colon, 24.3%; in the experiment with HCC-2998 colon, 102%; with KM12 colon, 55%.
